# The list is not random: actives were taken first. Their share in the collection is about 3.2%.
# DENV2 CPE – inhibitors of DENV2 cytopathic effect, primary screen, cell-based, plate reader, single concentration. DENV2-infected cells, cytopathic effect rescue. 1.7% of 350,000 active. AID 651640, 2012. CPE inhibition, % at 9.99 µM; in the data active = CPE inhibition above about 20%, passing the limit was not always enough; inconclusive = no clear call, values can overlap the other calls; tested in BHK-21 cells;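 also: 0% = median of neutral control wells and 100% = median of positive control wells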
# ERAP1 HTS inh – human ERAP1 aminopeptidase inhibitors, primary screen, biochemical, single point, plate reader. Endoplasmic reticulum aminopeptidase 1 (Homo sapiens), Q9NZ08. recombinant ERAP1, Leu-AMC fluorescence, 60 min. inhibition, % at 10.7 µM. 0.15% of 340,000 active;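 active = mean replicate inhibition of at least 30%, or all replicates individually reaching that 30% level; inactive = mean below 30% and not every replicate reaching it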;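 also: 0% = neutral control wells and 100% = L-leucinethiol positive control wells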
# Target sequence (Q9NZ08 whole entry, looked up): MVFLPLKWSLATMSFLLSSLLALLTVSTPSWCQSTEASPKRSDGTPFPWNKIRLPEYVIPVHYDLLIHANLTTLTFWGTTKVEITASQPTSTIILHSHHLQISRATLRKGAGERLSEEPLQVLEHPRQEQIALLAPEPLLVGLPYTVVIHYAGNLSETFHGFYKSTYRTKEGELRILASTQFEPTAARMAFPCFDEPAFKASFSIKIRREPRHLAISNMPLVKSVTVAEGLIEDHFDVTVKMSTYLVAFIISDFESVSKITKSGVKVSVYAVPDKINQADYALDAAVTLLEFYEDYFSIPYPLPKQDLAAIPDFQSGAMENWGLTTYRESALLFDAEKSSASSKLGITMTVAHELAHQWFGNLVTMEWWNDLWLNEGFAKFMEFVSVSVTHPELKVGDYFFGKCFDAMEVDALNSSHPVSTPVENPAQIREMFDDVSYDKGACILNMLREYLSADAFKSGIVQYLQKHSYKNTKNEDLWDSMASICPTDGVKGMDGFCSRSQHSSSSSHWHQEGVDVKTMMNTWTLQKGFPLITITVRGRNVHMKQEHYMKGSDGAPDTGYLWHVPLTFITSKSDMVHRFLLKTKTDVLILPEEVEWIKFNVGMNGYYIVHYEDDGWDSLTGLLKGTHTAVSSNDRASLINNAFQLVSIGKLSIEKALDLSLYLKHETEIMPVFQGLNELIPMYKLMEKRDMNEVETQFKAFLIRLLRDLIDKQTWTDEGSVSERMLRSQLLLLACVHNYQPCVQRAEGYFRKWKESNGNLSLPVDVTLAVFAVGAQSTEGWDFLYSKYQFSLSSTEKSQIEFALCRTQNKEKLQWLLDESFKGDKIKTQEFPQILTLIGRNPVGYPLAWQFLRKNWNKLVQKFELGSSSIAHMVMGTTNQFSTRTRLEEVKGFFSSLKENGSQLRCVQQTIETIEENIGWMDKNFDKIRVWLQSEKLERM
# GSIS activator – GLuc luminescence reporter in INS-1E cells, primary screen for activators of glucose-dependent secretion of insulin; INS-1E GLuc reporter insulin secretion, 2-3 h; activation, % at 16.6 µM; 0.61% of 370,000 active; AID 743287, 2014;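 active = lowest replicate activation of at least 40%, so every replicate reaches that level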;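 also: 0% = median of neutral control wells and 100% = median of IBMX positive control wells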
# CaV13 FRET inh – Primary screen for inhibitors of IQ motif and Ca2+-dependent inactivation inhibitor domain binding in CACNA1D, Förster resonance energy transfer in living cells, …. HEK cells, CFP/YFP FRET ICDI-IQ, plate reader, 10 min; percent FRET-ratio fall versus neutral wells. inhibition, % at 12.3 µM. 0.098% of 340,000 active;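 active = mean replicate inhibition of at least 30% and at least 1% of replicates passing that level; inconclusive = only one of the two criteria is met; inactive = neither criterion is met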;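 also: 0% = median of the neutral control wells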
# Ecoli rRNA inh – reduced GFP signal of wild-type E. coli, primary screen, bacterial rRNA inhibitor project, GFP/RFP fluorescence, OD600, single point. AID 720706, 2013. 1.6% of 350,000 active. E. coli WT GFP vs humanized-ribosome RFP mutants, 24 h; active compounds read low; DMSO median 0, no signal -100. GFP signal change (wild-type ribosome), % (concentration not given with the values);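 active = significant combined selectivity score with lowered wild-type GFP, culture density cut under 30%, mutant RFP and density less affected; inactive = any of these conditions unmet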
# PGC1a acetyl inh – inhibitors of PGC1a acetylation signal, primary screen, cell-based, U2OS, AlphaScreen, inhibitor mode. AlphaScreen anti-acetyl-lysine; with virally co-expressed GCN5 acetyltransferase. inhibition, % at 15.6 µM. 0.17% of 350,000 active;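 active = every replicate shows inhibition of at least 40%; inconclusive = mean inhibition at least 40% but some replicate below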;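 also: 0% = neutral control wells and 100% = positive control wells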
# Active calls of the source: *; ? = inconclusive; . = not tested or not shown.
SMILES,DENV2 CPE,ERAP1 HTS inh,GSIS activator,CaV13 FRET inh,Ecoli rRNA inh,PGC1a acetyl inh
Cc1ccc(-n2c(SCC(=O)NC3CCS(=O)(=O)C3)nc3ccccc3c2=O)c(C)c1 (stereo not given),38*,6,-2,-12,-1,4
C[C@@H]1CN([C@H](C)CO)C(=O)c2cc(C#CC3CCCCC3)cnc2O[C@H]1CN(C)Cc1cncnc1,-7,-4,-21,.,-2,5
CN(C)S(=O)(=O)c1cc(NC(=O)CN2CCCc3ccccc32)ccc1Cl,1,1,.,-1,1,8
Cc1noc(C)c1S(=O)(=O)N(C)C[C@H]1OCCCC[C@H](C)Oc2ccc(NC(=O)Nc3ccc(F)cc3)cc2C(=O)N([C@@H](C)CO)C[C@@H]1C,73*,1,5,.,-1,-2
CCCn1nnnc1NCc1ccc(Cl)cc1Cl,2,6,-8,-1,-29*,-3
CN(Cc1ccccc1)c1ncnc2[nH]ncc12,5,-1,40*,-9,-6,15
C[C@@H]1CN([C@@H](C)CO)C(=O)Cc2cc(NC(=O)Nc3ccc4c(c3)OCO4)ccc2O[C@H]1CN(C)Cc1ccc(C(F)(F)F)cc1,1,2,-8,.,2,0
CSC(=NS(=O)(=O)c1ccccc1)NNC(=O)c1c(-c2c(Cl)cccc2Cl)noc1C,1,-5,0,-10,-21*,.
CO[C@H]1CN(C)C(=O)c2cc(NC(=O)Nc3ccc(F)cc3)ccc2OC[C@@H](C)NC[C@@H]1C,5,-2,3,.,-3,1
Cc1ccc2nc(-c3ccc(NC(=O)COC(=O)c4ccco4)cc3)sc2c1,.,.,91*,-6,.,.
CC(=O)N(C)C[C@H]1Oc2ncccc2C(=O)N(C)C[C@H]1C,.,.,15,.,2,.
Cc1ccc(S(=O)(=O)Nc2cccc3c2O[C@@H](CN(C)Cc2ccc(C(F)(F)F)cc2)[C@H](C)CN([C@@H](C)CO)C3=O)cc1,2,-2,-14,.,-1,-4
COc1ccc(N2CCN(CC(=O)Nc3ccccc3C(=O)NCc3ccccc3)CC2)cc1,4,-2,-4,-2,-29*,-20
C[C@H]1CCCCO[C@H](CN(C)C(=O)NC2CCCCC2)[C@@H](C)CN([C@@H](C)CO)C(=O)c2cc(NC(=O)Nc3ccccc3)ccc2O1,27*,0,2,.,-1,14
OCCNc1c2ccccc2nc2ccccc12,-6,-8,-7,51*,-26,23
Brc1ccc(CNc2ccc3ncccc3c2)cc1,10,0,-30,-8,-29*,2
O=C(Oc1cccc(F)c1)c1ccc2c(=O)n3c(nc2c1)CCC3,?,4,-6,-15,2,-17
CCOC(=O)CSc1nc(NCc2ccco2)c2ccccc2n1,.,.,.,-8,.,-1
Cc1ccc([C@H]2C[C@@H](n3cc(-c4ccc(F)cc4)nn3)[C@H](O)CN2C(=O)c2cccs2)cc1,32*,-4,-10,-10,-6,12
CCCCCCCOC(=O)c1nc(Cl)c(Cl)c(N)c1Cl,1,1,416*,-5,-10,-10
COc1cc(C(=O)NC(=S)NNC(=O)c2ccc3c(c2)OCO3)cc(OC)c1OC,-3,2,-5,-5,-23*,6
CN(C)C(CNC(=O)c1c(F)cccc1Cl)c1ccco1 (stereo not given),21*,-5,-2,-2,9,.
COc1cccc(-c2ccc([C@H]3[C@@H](CO)N4C(=O)CN(C(=O)NC(C)C)C[C@@H]34)cc2)c1,4,-2,-7,.,-1,-2
COc1ccc2c3c([nH]c2c1)[C@@H](CO)N(S(C)(=O)=O)CC31CN(C(=O)c2ccccc2)C1,23*,.,12,.,-2,-2
O=C(NCCO)c1ccc2c3n(nc2c1)-c1ccccc1CO3,69*,1,6,-5,2,6
CNS(=O)(=O)c1cccc(C(=O)NCC(c2cccs2)N(C)C)c1 (stereo not given),.,.,.,-6,.,-6

# Screening results from PubChem BioAssay.
